This excerpt belongs to a sample that is enriched for hits.
Pf Dd2 inh – Plasmodium falciparum Dd2 growth inhibition; actives 4.3% (n = 120,000); Potency, µM (top dose mostly 28.9 µM), hits mostly inhibitors; P. falciparum Dd2 growth, SYBR Green, 72 h; active means well fitted inhibition curve with a large enough effect; further: nearly all actives have a fitted effect of over 65% in size
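Infected erythrocytes (Dd2, 0.3% parasitemia, 2.5% hematocrit final) are added to compound in RPMI-1640/Albumax II medium, grown 72 h at 37C in low oxygen, then lysed with saponin/Triton-X containing SYBR Green and read by fluorescence.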
Hits are given with their value; . = inactive; [ ] = remark or other dose.

SMILES	Pf Dd2 inh
Cc1nnc([C@H]2CCN(Cc3ccccc3)C2)o1	.
Cc1cnc(CC2CCN(C(=O)C3CC3)C2)n1C(C)C (stereo not drawn)	.
Cc1ccc(NC(=O)N(C)CC2CCOCC2)cc1F	.
COc1ccc2c(c1)CCN=C2C[C@H]1CN(C(=O)C(=O)O)CC[C@H]1CC(=O)O	.
COc1ccccc1Nc1cc(C(=O)NCCCN(C)c2ccccc2)c2ccccc2n1	.
CCOC(=O)N1CCc2c(sc3c2c(=O)n(-c2ccc(Cl)cc2)c(=O)n3Cc2cccc(C)c2)C1	.
COc1cc(C2c3c(oc4ccc(C)cc4c3=O)C(=O)N2Cc2ccccc2)ccc1O (stereo not drawn)	.
O=C(Nc1cccc(Cl)c1)c1c(NC(=O)C(F)(F)F)sc2c1CCCC2	13µM
Cc1ccccc1C(=O)Nc1nc2c(s1)CC(C(C)(C)C)CC2 (stereo not drawn)	5.6µM
Cc1ccc(Cl)cc1NC(=O)C1CCC(CNS(=O)(=O)c2cccc3nsnc23)CC1 (stereo not drawn)	3.5µM
COCc1ccc2c(c1)c(OC(C)(C)C(=O)NCC(C)C)nn2Cc1cccnc1	.
CC1=C(C(=O)Nc2ccc(C)cc2C)C(c2ccc(Cl)cc2)n2nc(C(=O)OC(C)C)nc2N1 (stereo not drawn)	.
COc1ccc(CNCCC(c2ccc(C)cc2)c2ccco2)cc1 (stereo not drawn)	13µM
CC1CCc2nc(NC(=O)Cc3ccc(Cl)cc3)sc2C1 (stereo not drawn)	.
CCc1ccc(-n2c(=O)c3c4c(sc3n(CC(=O)c3ccc(Cl)cc3)c2=O)CCC4)cc1	.
COc1ccc(F)cc1-c1ccc(C(=O)O)cc1	.
O=C(NC1CCCCC1)N1CCc2nnc(C3CC3)n2CC1	.
Cc1ccsc1C(=O)N1CCCC(c2nnnn2C)C1 (stereo not drawn)	.
Cc1ccc(NC(=O)CC2Nc3cc(C)c(C)cc3NC2=O)c(C)c1 (stereo not drawn)	3.2µM
CCCc1ccc(S(=O)(=O)N2CCC3(CC2)C(=O)N(CC)c2ccccc23)cc1	.
O=C(O)c1ccc(CN2CCC[C@H]2c2nc(-c3ccc(OC4CCCCC4)nc3)no2)cc1	.
O=C(CCc1nc2ccc(Cl)cc2[nH]1)N1CCc2c(nc3cc(-c4ccccc4)[nH]n3c2=O)C1	.[5.79 µM]
CN1CCN(c2nc3c(s2)CN(C(=O)c2ccccn2)CC3)CC1	.
CCc1ccc(NC(=O)C2CCN(S(=O)(=O)c3c(C)noc3/C=C/c3cccs3)CC2)cc1	12.6µM
COC(=O)c1ccccc1NC(=O)Cn1c(=O)n(-c2cccc(OC)c2)c(=O)c2c(C)c(C(=O)N(C)C)sc21	.
SMILES	Pf Dd2 inh
CCc1nn(-c2ccc(OC)cc2)c(Oc2ccccc2F)c1CCC(=O)N(CC)CC	.
Fc1ccc(CNC[C@H]2Cn3c(-c4ccc(F)cc4)cnc3CO2)cc1	.
Cc1nnc([C@@H]2CC(F)(F)CN2C(=O)Cc2c[nH]c3ccccc23)o1	.
Clc1ccccc1C1(c2ccnc(C3CC3)n2)CCNCC1	2.2µM
COc1cc2[nH]c(=O)n(CCCC(=O)N3CCN(c4cccc(C(F)(F)F)c4)CC3)c(=O)c2cc1OC	.
CC(=O)c1ccc(S(=O)(=O)N2CCn3cccc3C2c2ccc(C)cc2)cc1 (stereo not drawn)	.
O=C(c1ccc(Cl)cc1)c1cn(Cc2ccccc2)c2cc3c(cc2c1=O)OCCO3	11µM
COc1ccccc1-c1ccc(C(=O)N2CCCC[C@H](N(C)C)C2)cc1	.
CCC[C@@H]1CN(c2cc(NCCO)ncn2)C[C@H]1C(=O)O	.
O=C(c1ccc(F)cc1)c1cn(Cc2ccccc2F)c2cc3c(cc2c1=O)OCCO3	.[5.79 µM]
COc1ccc(CN(C)Cc2ccccc2C(F)(F)F)cc1	.
CS(=O)(=O)c1ccc(CN2C[C@H](O)C[C@H]2c2nc(-c3ccc(F)cc3)no2)cc1	.
O=C(Cn1cnnn1)N1CCC(c2nccn2Cc2cccnc2)CC1	.
COC[C@@H]1[C@H](NC(=O)c2nc(-c3ccccc3)[nH]c2C)[C@@H]2CCO[C@H]12	.
Cc1c(CCNC(=O)c2ccc(C(C)(C)C)cc2)sc2nc(-c3ccc(F)cc3)nn12	11µM
COCCNS(=O)(=O)c1cc(C(=O)O)cc(-c2ccc(N(C)C)nc2)c1	.
COc1ccc(CC(=O)N2CCn3c(nnc3-c3ccc(OC)cc3)C2)cc1	.
CCOc1ccc(NC(=O)Cn2cc(C(=O)c3ccc(C)cc3)c(=O)c3cc4c(cc32)OCO4)cc1	.
COC(=O)C(CCSC)NC(=O)C1CCN(c2ncnc3c2nc2n3CCCCC2)CC1 (stereo not drawn)	.
Cc1ccc(C)c(OCC(=O)c2ccc3c(c2)N(CCCC(=O)N2CCOCC2)C(=O)CO3)c1C	.
COc1ccccc1N1CCN(C(=O)Cn2c(=O)n3nc(-c4cccc(F)c4)nc3c3ccccc32)CC1	.
COc1ccc(-c2noc([C@@H]3CCCN3C(=O)c3ccccc3OC)n2)cc1OC	.
CCOC(=O)N1CCc2c(sc3c2c(=O)n(-c2ccc(Cl)cc2)c(=O)n3Cc2cccc(OC)c2)C1	.
C[C@@H]1C(=O)O[C@H]2[C@H]1CC[C@@]1(C)Cc3sc(NC(=O)COCC(=O)O)nc3[C@@H](C)[C@H]21	.
O=C(C1CCOCC1)N1CCC2(CC1)CC(N(Cc1ccc(F)cc1)C1CC1)CCO2 (stereo not drawn)	.
COCc1cc(C[C@@H]2C[C@H](NC(=O)c3ccnc(Cl)c3)C2(C)C)no1	.

Source: PubChem BioAssay (National Center for Advancing Translational Sciences (NCATS))
